Molecules are shown by their SMILES. For some of these results: Results with a measured potency or affinity are listed apart.

Holding throughout (set-up): scale not given: direction of the effect not stated beside the values
Assay [1] addresses Protein translocase subunit SecA (Escherichia coli (strain K12)) (UniProt P10408). Kind of assay: Assay to Identify E. coli SecA ATPase Inhibitors. In kind it is functional. The settings on record: 30 µM.
In assay [2] the target is T1, Ubiquitin-activating enzyme e1, putative (Leishmania donovani (strain BPK282A1)) (UniProt E9BSI1).
T1 sequence (whole entry): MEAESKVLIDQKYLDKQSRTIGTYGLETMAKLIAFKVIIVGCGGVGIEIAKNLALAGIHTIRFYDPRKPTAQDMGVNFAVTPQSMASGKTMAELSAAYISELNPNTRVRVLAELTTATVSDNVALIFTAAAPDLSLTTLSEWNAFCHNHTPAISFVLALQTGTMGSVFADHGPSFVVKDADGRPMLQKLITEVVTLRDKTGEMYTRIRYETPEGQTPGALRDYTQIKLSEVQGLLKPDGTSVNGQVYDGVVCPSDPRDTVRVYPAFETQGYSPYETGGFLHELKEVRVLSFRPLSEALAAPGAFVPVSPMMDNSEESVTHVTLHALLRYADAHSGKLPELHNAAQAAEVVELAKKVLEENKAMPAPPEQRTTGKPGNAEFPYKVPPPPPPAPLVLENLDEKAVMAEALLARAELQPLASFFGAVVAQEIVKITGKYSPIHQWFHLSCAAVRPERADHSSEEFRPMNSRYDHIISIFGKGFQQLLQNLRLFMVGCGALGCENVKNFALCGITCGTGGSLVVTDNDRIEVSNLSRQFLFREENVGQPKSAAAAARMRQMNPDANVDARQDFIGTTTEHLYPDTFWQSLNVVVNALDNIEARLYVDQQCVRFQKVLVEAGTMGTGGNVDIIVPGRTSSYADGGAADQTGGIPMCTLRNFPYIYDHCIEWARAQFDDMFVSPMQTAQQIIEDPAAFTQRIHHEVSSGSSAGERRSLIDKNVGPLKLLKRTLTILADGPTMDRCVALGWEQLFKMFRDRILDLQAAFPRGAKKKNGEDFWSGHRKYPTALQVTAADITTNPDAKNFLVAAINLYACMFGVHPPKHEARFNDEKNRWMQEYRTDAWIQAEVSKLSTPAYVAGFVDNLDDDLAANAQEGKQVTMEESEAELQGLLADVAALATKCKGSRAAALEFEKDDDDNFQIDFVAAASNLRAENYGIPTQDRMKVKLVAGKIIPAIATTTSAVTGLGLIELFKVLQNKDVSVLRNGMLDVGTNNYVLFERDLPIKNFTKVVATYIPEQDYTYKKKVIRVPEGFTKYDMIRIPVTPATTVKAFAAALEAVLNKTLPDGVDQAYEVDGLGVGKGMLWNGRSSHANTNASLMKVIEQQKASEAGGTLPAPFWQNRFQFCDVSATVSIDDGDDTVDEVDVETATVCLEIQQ
Put plainly: Leishmania donovani Ubiquitin Activating Enzyme (LdE1). In kind it is functional. The settings on record: 30 µM.

The target in assay [3] is AMP-activated protein kinase, AMPK (Homo sapiens) (UniProt P54646+O43741+P54619+Q9UGJ0+Q9Y478+Q13131+Q9UGI9). Kind of assay: AMP-dependent Kinase enzyme assay. An in vitro enzyme assay that detects ADP turnover that is directly proportional to AMPK activity. This uses naive AMPK that is activated during the assay with MK-8722. In kind it is functional. The settings on record: 30 µM.

The target in assay [4] is Sialic acid-binding Ig-like lectin 9 (Homo sapiens) (UniProt Q9Y336). Kind of assay: Hs-Siglec9 ALPHAscreen SOP 20170721. Conditions: 10 µM.
Chain of Sialic acid-binding Ig-like lectin 9 (Homo sapiens) (Q9Y336 whole entry): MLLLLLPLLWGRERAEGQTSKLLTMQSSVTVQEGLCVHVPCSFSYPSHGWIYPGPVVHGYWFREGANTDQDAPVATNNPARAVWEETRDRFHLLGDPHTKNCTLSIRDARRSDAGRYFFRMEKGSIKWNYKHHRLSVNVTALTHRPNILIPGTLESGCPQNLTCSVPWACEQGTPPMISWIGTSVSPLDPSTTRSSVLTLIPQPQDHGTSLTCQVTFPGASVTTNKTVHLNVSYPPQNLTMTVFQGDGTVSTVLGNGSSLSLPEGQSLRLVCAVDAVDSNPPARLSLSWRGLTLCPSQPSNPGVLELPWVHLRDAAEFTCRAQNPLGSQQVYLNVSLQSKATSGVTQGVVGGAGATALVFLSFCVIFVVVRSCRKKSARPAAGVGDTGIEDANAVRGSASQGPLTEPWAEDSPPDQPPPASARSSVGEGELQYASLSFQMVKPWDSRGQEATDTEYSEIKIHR
A further assay deals with Trypanosoma cruzi. Kind of assay: Trypanosoma cruzi phosphomannomutase and mannose-1-phosphate guanylyltransferase assay. In kind it is functional. Conditions: 10 µM.
Assay [5] addresses T2, Arginase-2, mitochondrial (Homo sapiens) (UniProt P78540).
T2 sequence (whole entry): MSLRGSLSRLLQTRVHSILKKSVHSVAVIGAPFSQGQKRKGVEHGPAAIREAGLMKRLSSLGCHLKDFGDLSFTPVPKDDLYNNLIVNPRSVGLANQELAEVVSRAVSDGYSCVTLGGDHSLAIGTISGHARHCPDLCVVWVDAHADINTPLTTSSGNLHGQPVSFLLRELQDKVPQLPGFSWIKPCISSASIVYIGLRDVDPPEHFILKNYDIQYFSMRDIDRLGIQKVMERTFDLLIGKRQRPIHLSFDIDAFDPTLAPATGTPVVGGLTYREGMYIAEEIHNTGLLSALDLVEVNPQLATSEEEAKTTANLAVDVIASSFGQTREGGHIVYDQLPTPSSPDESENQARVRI
Kind of assay: in vitro enzyme assay to detect the production of urea directly proportional to the activity of Arginase II. Note: in the data most compounds retested in dose-response had high values. The settings on record: 33.3 µM. In kind it is functional.

Assay [6] deals with T3, Proteasome subunit beta (Trypanosoma cruzi) (UniProt O96673).
T3 sequence (whole entry): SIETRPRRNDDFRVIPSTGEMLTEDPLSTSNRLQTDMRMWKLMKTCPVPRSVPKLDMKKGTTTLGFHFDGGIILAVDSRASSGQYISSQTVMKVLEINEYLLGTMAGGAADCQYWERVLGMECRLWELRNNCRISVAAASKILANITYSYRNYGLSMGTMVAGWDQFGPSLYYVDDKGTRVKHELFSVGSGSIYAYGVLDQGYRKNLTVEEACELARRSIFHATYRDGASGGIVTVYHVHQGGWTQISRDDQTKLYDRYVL
Kind of assay: Trypanosoma cruzi proteasome chymotrypsin-like activity (TcProtChymo) assay. Note: in the data most compounds retested in dose-response had high values. Conditions: 9.37 µM. Format: functional.

The species entered for a further assay is Homo sapiens. Put plainly: To identify inhibition of the IFN signalling (Jak-Stat) pathway via expression of an eGFP reporter gene under the control of an IFN-stimulated response element (ISRE) containing MxA promoter. Format: functional. The settings on record: 30 µM. (Reporter assays use an easily measured gene product as a stand-in for the process of interest.)

Assay [7] has as its target T4, Tyrosyl-tRNA synthetase, putative (Trypanosoma cruzi (strain CL Brener)) (UniProt Q4DSP6).
T4 sequence (whole entry): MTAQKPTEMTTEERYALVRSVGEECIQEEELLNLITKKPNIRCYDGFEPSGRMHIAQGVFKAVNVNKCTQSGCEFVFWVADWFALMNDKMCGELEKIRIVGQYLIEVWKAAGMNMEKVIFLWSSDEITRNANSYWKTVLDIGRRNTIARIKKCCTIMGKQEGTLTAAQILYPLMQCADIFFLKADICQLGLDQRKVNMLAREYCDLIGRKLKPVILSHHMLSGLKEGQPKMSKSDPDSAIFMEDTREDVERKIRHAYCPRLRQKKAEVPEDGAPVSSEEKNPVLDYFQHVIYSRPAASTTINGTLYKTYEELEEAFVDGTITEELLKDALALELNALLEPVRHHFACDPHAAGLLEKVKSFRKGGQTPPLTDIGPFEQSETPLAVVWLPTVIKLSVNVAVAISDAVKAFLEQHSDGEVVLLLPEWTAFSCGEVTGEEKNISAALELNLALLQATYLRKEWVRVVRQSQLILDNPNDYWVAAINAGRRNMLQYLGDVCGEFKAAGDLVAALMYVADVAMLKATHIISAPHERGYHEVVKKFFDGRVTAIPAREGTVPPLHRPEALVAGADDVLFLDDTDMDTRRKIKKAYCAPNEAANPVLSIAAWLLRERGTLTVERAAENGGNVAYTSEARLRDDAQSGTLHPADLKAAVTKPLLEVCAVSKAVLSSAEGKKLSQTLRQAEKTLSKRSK
Put plainly: Trypanosoma cruzi tyrosyl tRNA synthetase (TcYRS) _High Tyrosine SOP. Note: in the data most compounds retested in dose-response had high values. In kind it is functional. The settings on record: 30 µM.

In assay [8] the target is T4, Tyrosyl-tRNA synthetase, putative (Trypanosoma cruzi (strain CL Brener)). Kind of assay: Trypanosoma cruzi tyrosyl tRNA synthetase (TcYRS) SOP. In kind it is functional. The settings on record: 30 µM.
The target of assay [9] is Chromo domain-containing protein 1 (Saccharomyces cerevisiae (strain ATCC 204508 / S288c) (Baker's yeast)) (UniProt P32657). Kind of assay: ScCHD-1 Enzyme Inhibition Assay. Note: in the data most compounds retested in dose-response had high values. Format: functional. Conditions: 30 µM.
Chain of Chromo domain-containing protein 1 (Saccharomyces cerevisiae (strain ATCC 204508 / S288c) (Baker's yeast)) (P32657 whole entry, the tested form may be a part): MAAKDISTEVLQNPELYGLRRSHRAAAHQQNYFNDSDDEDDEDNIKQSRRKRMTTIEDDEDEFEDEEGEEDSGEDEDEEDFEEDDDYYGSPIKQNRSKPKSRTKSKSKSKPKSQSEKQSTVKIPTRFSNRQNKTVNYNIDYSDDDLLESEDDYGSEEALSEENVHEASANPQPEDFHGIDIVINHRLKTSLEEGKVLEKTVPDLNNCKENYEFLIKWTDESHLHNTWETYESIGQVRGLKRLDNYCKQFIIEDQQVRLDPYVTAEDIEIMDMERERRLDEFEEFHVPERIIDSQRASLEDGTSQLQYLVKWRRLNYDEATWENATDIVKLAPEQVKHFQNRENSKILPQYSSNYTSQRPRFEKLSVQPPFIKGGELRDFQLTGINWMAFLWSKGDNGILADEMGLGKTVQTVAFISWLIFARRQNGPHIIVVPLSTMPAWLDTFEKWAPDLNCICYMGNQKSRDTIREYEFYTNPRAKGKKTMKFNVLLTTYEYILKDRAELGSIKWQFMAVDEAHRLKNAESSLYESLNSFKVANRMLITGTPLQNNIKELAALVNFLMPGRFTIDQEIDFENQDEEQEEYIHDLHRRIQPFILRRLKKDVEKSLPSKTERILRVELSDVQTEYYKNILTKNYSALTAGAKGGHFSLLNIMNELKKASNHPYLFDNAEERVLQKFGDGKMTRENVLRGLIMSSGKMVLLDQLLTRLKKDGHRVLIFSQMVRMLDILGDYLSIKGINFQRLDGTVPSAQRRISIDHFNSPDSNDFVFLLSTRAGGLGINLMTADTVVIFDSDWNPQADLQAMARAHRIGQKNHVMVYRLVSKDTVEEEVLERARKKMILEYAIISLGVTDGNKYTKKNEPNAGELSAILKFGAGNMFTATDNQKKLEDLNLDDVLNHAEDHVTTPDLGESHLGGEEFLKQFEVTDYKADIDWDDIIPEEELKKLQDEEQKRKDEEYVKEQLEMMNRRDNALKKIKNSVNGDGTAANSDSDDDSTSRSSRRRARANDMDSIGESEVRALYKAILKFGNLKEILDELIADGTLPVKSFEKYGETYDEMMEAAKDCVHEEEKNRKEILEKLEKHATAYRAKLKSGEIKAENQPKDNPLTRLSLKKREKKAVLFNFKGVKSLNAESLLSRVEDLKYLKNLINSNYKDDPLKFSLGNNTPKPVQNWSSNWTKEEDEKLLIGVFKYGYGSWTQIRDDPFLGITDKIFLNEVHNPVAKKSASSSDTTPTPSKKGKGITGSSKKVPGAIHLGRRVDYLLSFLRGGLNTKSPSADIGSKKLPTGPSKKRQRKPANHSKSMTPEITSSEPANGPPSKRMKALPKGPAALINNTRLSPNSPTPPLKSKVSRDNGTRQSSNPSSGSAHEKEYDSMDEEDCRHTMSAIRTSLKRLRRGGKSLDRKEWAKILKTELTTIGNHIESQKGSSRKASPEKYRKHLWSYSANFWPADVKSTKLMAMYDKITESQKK

Chain of Protein translocase subunit SecA (Escherichia coli (strain K12)) (P10408 whole entry): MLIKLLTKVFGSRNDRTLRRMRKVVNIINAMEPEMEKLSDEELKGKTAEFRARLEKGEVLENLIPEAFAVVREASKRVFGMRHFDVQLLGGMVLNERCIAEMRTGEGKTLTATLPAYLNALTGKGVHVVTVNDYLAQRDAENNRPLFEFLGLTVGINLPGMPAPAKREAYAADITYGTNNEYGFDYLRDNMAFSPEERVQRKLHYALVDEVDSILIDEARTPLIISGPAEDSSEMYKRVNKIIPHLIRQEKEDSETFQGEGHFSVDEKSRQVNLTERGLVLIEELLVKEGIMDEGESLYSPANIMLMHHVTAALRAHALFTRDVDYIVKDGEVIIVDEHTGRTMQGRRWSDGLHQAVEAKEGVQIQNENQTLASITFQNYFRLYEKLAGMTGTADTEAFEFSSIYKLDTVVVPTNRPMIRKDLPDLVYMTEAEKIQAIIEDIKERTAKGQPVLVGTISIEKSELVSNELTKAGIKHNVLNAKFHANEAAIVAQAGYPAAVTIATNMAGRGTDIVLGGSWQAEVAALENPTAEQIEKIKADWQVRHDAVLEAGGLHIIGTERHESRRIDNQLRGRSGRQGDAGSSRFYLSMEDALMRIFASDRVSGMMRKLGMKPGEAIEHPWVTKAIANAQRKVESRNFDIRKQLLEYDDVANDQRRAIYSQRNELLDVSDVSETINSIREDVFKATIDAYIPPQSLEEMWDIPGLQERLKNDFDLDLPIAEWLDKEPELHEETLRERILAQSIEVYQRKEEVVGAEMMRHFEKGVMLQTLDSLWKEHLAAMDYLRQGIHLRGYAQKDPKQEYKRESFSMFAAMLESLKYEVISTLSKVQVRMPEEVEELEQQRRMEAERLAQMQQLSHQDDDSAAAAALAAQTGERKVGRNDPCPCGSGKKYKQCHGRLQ

As to `Cn1cc(CN2CCCn3cnc(CN4CCCC4=O)c3C2)cn1`, the Percent Effect in assay [1] is -2.78%; in assay [2] it was -2.67%; in [3] it was 4.3%; in assay [4] it was 32.8%; with Trypanosoma cruzi, -1.74%; in assay [5], -23.5%. Also, the Percent Effect in assay [6] is 3.76%; in the assay listed under Homo sapiens it was -13.1%; in assay [7], 1.04%; in assay [8], 2.5%; in assay [9] it was -4.19%.
Regarding `Cc1cnn(CC2CCCN2Cc2coc(-c3cccs3)n2)c1` (stereo unspecified), the Percent Effect in assay [1] was -6.03%; in assay [2], 0%; in assay [3] it was 3.45%; in assay [4], -6.51%; in the assay on Trypanosoma cruzi it was -1.37%; in assay [5], 0.909%. The Percent Effect in assay [6] is 1.77%; in the assay listed under Homo sapiens, 5.98%; in assay [7], 2.15%; in assay [8], 10%; in assay [9] it was -1.19%.
As for `COCc1nc(N(C)C)ncc1C(=O)NC(C)C`, the Percent Effect was -5.73% in [1]; -1.33% in assay [2]; 4.52% in [3]; -0.683% in [4]; -3.54% with Trypanosoma cruzi; -2.99% in assay [5]. In addition, the Percent Effect in assay [6] was 4.07%; in the assay filed under Homo sapiens it was -5.53%; in assay [7], 2.12%; in assay [8], -2.56%; in assay [9], -0.879%.
Consider `Cc1ccc2c(n1)N(C)CCN(C(=O)C1CC1)C2`, for which the Percent Effect is 1.38% in assay [1]; 8% in assay [2]; 0.651% in assay [3]; 2.31% in [4]; -8.69% in the assay on Trypanosoma cruzi; -54.3% in assay [5]. Moreover, the Percent Effect in assay [6] was 7.69%; in the assay listed under Homo sapiens, 12.1%; in assay [7] it was 2.08%; in assay [8], 17.5%; in [9], -6.8%.
Turning to `CC(C)c1ncc2c(n1)CN(Cc1ccc(C(N)=O)cc1)CC2`, the Percent Effect in assay [1] was -5.85%; in assay [2], 18.4%; in assay [3], -25.7%; in [4] it was -1.87%; in the assay on Trypanosoma cruzi, 10.7%; in assay [5] it was -2.68%. For the same compound, the Percent Effect was 11.5% in assay [6]; 11.1% in the assay filed under Homo sapiens; 12.2% in assay [7]; 19.5% in assay [8]; -14.2% in [9].
Consider `Cn1cc(CN2CCc3onc(COc4cccnc4)c3C2)cn1`, for which the Percent Effect is 6.35% in [1]; 14.7% in assay [2]; 17.2% in assay [3]; -10.2% in assay [4]; -9.43% in the assay on Trypanosoma cruzi; -5.11% in assay [5]. Further, the Percent Effect is 16.6% in assay [6]; 11.8% in the assay listed under Homo sapiens; 0% in [7]; 5.13% in [8]; -10.7% in assay [9].
Consider `O=C(CN1CCNCC1)N1CC[C@@H](c2ccc3ccccc3c2)[C@H](O)C1`, for which the Percent Effect is -0.963% in [1]; 8% in assay [2]; -4.87% in assay [3]; 12.2% in assay [4]; 0.876% with Trypanosoma cruzi; 2.08% in assay [5]. Further, the Percent Effect is 14.7% in assay [6]; 10.1% in the assay listed under Homo sapiens; 7.1% in assay [7]; 13.6% in assay [8]; -3.45% in assay [9].
In the case of `COCCCNC(=O)CCn1nc(C)c2ccccc21`, the Percent Effect in assay [1] is -3.61%; in [2], 6.67%; in assay [3], 0.569%; in assay [4] it was 3.25%; with Trypanosoma cruzi, -6.09%; in [5], -6.16%. For the same compound, the Percent Effect in assay [6] is 15%; in the assay filed under Homo sapiens it was 2.4%; in assay [7] it was 3.17%; in assay [8], 2.56%; in assay [9], -8.28%.
Turning to `CCc1nc(C2CCCN(C(=O)CN(C)S(C)(=O)=O)C2)no1` (stereo unspecified), the Percent Effect in [1] is -5.19%; in [2], 18.2%; in assay [3] it was -2.51%; in assay [4], -7.32%; with Trypanosoma cruzi, 6.95%; in assay [5] it was -2.32%. Also, the Percent Effect in assay [6] was 9.3%; in the assay filed under Homo sapiens, 0.959%; in assay [7], 6.67%; in assay [8], 21.2%; in assay [9], -25.7%.
As for `CCOC(=O)[C@]12CCCN(Cc3nccs3)C[C@H]1CN(C(C)=O)C2`, the Percent Effect is -1.26% in assay [1]; 5.2% in assay [2]; -1.96% in assay [3]; -4.79% in assay [4]; -9.17% in the assay on Trypanosoma cruzi; -0.645% in [5]. For the same compound, the Percent Effect in assay [6] was 15.7%; in the assay listed under Homo sapiens, 7.39%; in assay [7], 0%; in assay [8] it was 6.41%; in assay [9] it was -6.7%.
With `CCn1nnc2c1C(COC)CN(Cc1cccs1)C2` (stereo unspecified), the Percent Effect in [1] was -2.49%; in [2], 5.41%; in [3], 4.39%; in assay [4], 6.4%; in the assay on Trypanosoma cruzi, 4.69%; in assay [5], 1.67%. The Percent Effect was 12.3% in assay [6]; -4.92% in the assay filed under Homo sapiens; 4.95% in assay [7]; 8.54% in [8]; -4.09% in assay [9].

The record behind these values is ChEMBL document CHEMBL3988442, “University of Dundee, Small-Polar-MMV Screening Library” (2021).
